Test results: ChEMBL document CHEMBL3988442, “University of Dundee, Small-Polar-MMV Screening Library” (2021)
Among all 48,000 compounds or so, about 13,000 (27%) showed an effect of 50% or more. The list shows a part of the results.

system: Wolbachia pipientis; assay: Anti-Wolbachia Cell-Based Screen; type: functional; design: scale not given: in the data most compounds retested in dose-response had high values; settings: 5 µM

Structure (SMILES) | Percent Effect
Cc1cnc(CNS(=O)(=O)CCC2CCCO2)o1 (configuration not stated) | -9.077%
Cc1ccc(C(=O)N2CCOC(c3nc(-c4ncccn4)no3)C2)cc1 (configuration not stated) | 94.58%
CCN(Cc1ccc2c(c1)OCO2)Cc1nc(C)no1 | 5.817%
CCC(C)NC(=O)c1nn(C)c(NC(=O)c2ccccc2OC)c1F (configuration not stated) | 131.5%
CC(C)(CNc1ccc(S(=O)(=O)C(F)F)cc1)N1CCOCC1 | 2.444%
Cn1ncc2c(=O)[nH]c(CN3CCCc4cc(F)ccc43)nc21 | -1.731%
CN(c1ccccc1)S(=O)(=O)c1cc2c(c(C(=O)O)c1)OCCO2 | 4.597%
Cc1cc(CNc2cncc(C(=O)N(C)C)n2)c2[nH]c(C)c(C)c2c1 | 5.027%
Cc1ccc(-c2ncc(CN3CCOC(c4ccco4)C3)s2)o1 (configuration not stated) | 2.096%
Cc1cccc(C(=O)N2CC(C(=O)NCC3CC3)C3(CCOCC3)C2)n1.O=C(O)C(F)(F)F (configuration not stated) | -7.832%
CC(Cn1cncn1)NC1CCN(Cc2cccc(O)c2)CC1 (configuration not stated) | -16.09%
CC/C=C(/C)C(=O)N1CSCC1C(=O)NC1=NCCS1 (configuration not stated) | -1.356%
CN(Cc1ccc2c(c1)OCCO2)c1ncc(S(N)(=O)=O)s1 | -17.53%
Cn1cc(C2CCCN2C(=O)Cn2ccc3ccc(Cl)cc32)cn1 (configuration not stated) | -41.07%
CCN1CCN(c2ncc(-c3cc(C)no3)c(-c3ccc(C)s3)n2)CC1 | -7.299%
O=C(CN(Cc1ccccc1)CC1CCOCC1)NC(=O)NC1CC1 | 17.45%
Cn1ncc2c(NCC(=O)N3CCNCC3)nc(C(C)(C)C)nc21 | -6.319%
O=c1[nH]cnc2c1CCN(S(=O)(=O)c1cccc(OC(F)(F)F)c1)C2 | 122.9%
O=C(NC1CC1)C1CCc2nnc(C3CC3)n21 (configuration not stated) | 105.6%
CN(C)C(=O)C1CCCN1c1ncnc2ccsc12 (configuration not stated) | 11.36%
CCc1nc(C2CCCN(C(=O)c3ccc4[nH]nnc4c3)C2)no1 (configuration not stated) | 1.903%
CC1(C)Cc2c(cnn2-c2ccccc2)C(NC2CCSCC2)C1 (configuration not stated) | 2.86%

Structure (SMILES) | Percent Effect
Cc1cc(C(=O)NCc2ccc(-c3n[nH]cc3C(=O)N(C)C)cc2)on1 | 136.2%
Cc1ccsc1CNc1ccc(C(=O)N2CCNC(=O)C2)cn1 | -3.195%
O=C(C1CCS(=O)(=O)C1)N1CCC(=Cc2cccc(F)c2)CC1 (configuration not stated) | 0.7274%
OCCNc1cc(N2CCC(n3cc(C4CCCC4)nn3)CC2)ncn1 | 104%
CC(C)Oc1cccc(C(=O)C2CCCN(C(=O)c3ccccn3)C2)c1 (configuration not stated) | -12.09%
CN(Cc1noc2c1CCCC2)C(=O)CN1C(=O)COc2ccccc21 | -4.066%
CNC(=O)c1ccc(C(=O)N2CCCC2c2cnn(C)c2)cn1 (configuration not stated) | 5.729%
CC(C)=CCN1CCOC(Cn2nc(C)cc2C)C1 (configuration not stated) | -20.01%
CN(Cc1cccs1)c1nc2c(cnn2C(C)(C)C)c(=O)[nH]1 | -5.539%
CCOc1ncccc1NC(=O)NC1CCN(C(=O)C2CC2)CC1 | 105.1%
CCc1noc(-c2ccc(SCC(=O)O)nc2)n1 | 5.745%
CC(NC(=O)COc1ccc(Cl)cc1Cl)c1nncn1C(C)C (configuration not stated) | 0.4331%
Cc1occc1C(=O)Nc1ccnc(OC2CCOC2)c1 (configuration not stated) | 30.35%
CN(CC(=O)Nc1ccncc1)CC1CCCN1c1cccnn1 (configuration not stated) | 2.636%
CCC(SC)C(=O)N1CCC(n2ccnn2)CC1 (configuration not stated) | 9.459%
CC(C)NC(=O)CCNC(=O)Nc1cnn(-c2ccccc2Cl)c1 | -14.09%
COC(=O)c1cccn1C1CCN(S(=O)(=O)c2ccccc2)CC1 | 89.91%
O=C(O)C1(n2ccc(-c3ccco3)n2)CCN(Cc2cccnc2)CC1 | 100.5%
Cc1ccc(N2CC[C@H](O)[C@@H]2Cc2cnn(C)c2)nn1 | 105.5%
CC(NC(=O)CCCC(=O)c1cccs1)c1nnc2n1CCC2 (configuration not stated) | 92.19%
CC(C)CC(C#N)NC(=O)COC1CCCCC1 (configuration not stated) | -4.996%
Cc1ccc(CNC(=O)Nc2nnc(C(C)C)s2)n1C | -5.821%

Structure (SMILES) | Percent Effect
CCc1nccn1CCCn1ccnc1-c1[nH]cnc1C | 10.91%
c1ccc(NCc2cccc(OCCN3CCOCC3)c2)nc1 | 9.722%
CCc1cnc(N)nc1NCCC(=O)NC1CCCCC1 | 31.74%
O=C(Nc1cc(C(F)(F)F)ccc1Cl)c1ccc(N2CCCC2)nn1 | 13.93%
O=C(NCc1ccccn1)[C@@H]1CC[C@@H]2[C@@H](CCN2c2ncc(F)cn2)O1.O=C(O)C(F)(F)F.O=C(O)C(F)(F)F | 7.451%
Cc1ccc(-c2nn(-c3cccc(F)c3)cc2CN(C)CCO)o1 | -10.45%
CN(C)C(=O)c1noc2c1CN(C(=O)CCC1CCCCN1C)CC2 (configuration not stated) | 11.84%
Cn1nc(C2CCCN(C(=O)CO)C2)cc1O (configuration not stated) | -7.33%
Cc1nc(C(C)C)sc1CNC(=O)CCCN1CCCCC1 | -2.668%
CN(C)[C@@H]1CN(Cc2cccnc2)C[C@H]1c1cn(C)c2ccccc12.Cl | 79.34%
COCC(=O)N1CCC2(CC1)CC(c1cnn(C)c1)C(=O)N2 (configuration not stated) | 4.267%
Cc1cccc(NC(=O)c2ccc(OCc3nnnn3C)cc2)n1 | 107.3%
Cc1cc(N[C@H](CO)COCc2ccccc2)n2nc(C)cc2n1 | 2.305%
CCC(NC(=O)CN(C)Cc1ccc(C)o1)c1ccc(C)cc1 (configuration not stated) | 3.05%
COCC(=O)N1CC[C@]2(O)CCN(C(=O)CCc3ccsc3)C[C@@H]2C1 | 120%
CC(=O)NCC(=O)N1CCOC(c2cccc(N)n2)C1 (configuration not stated) | 128.4%
O=C(Nc1cnc(Oc2ccccc2F)nc1)C1CC1 | -9.559%
CN(CCN1CCCC1=O)CC(c1cccs1)N1CCOCC1 (configuration not stated) | -4.192%
O=C(CN1CCCCC1)Nc1ncc(Br)cc1Br | 116.4%
O=C(Nc1cccnc1)N1CCC(n2ccc(C(F)(F)F)n2)CC1 | -10.86%
O=C1NCCCCC1Sc1n[nH]c(=O)n1C1CC1 (configuration not stated) | -5.028%
Cc1nc2c(c(=O)n1C)CN(C(=O)C1CCCN(C3CCCC3)C1)C2 (configuration not stated) | -4.359%

Structure (SMILES) | Percent Effect
CC(C)NC(=O)N1CCC2(CC(=O)N(c3cccc(C#N)c3)C2)C1 (configuration not stated) | -3.038%
Cc1ccc(-c2nnc(CN3CCN(c4ccccn4)CC3)o2)cc1 | 118.2%
CCc1ncc2c(n1)CN(Cc1cccc3c1OCCO3)CC2 | -19.5%
COCCN(C)C[C@@H]1CCC[C@@H]2CN(c3ncccn3)C[C@@H]21.O=C(O)C(F)(F)F | -1.943%
C1CC(NCc2nnc(C3CC3)o2)CN(Cc2noc(C3CC3)n2)C1 (configuration not stated) | 132.9%
CN(C)CCn1ccnc1C1CCCN(c2nccc3ccccc23)C1 (configuration not stated) | -1.132%
CC(C(=O)NCc1cccc(N2CCCC2=O)c1)S(C)(=O)=O (configuration not stated) | -9.157%
CNC(=O)Cn1nc(C(C)C)c2cnn(C(C)(C)C)c2c1=O | -6.377%
Cc1cnc(C(=O)N2CCOCC2c2ccccc2)cn1 (configuration not stated) | 87.18%
CCCC(C#N)NC(=O)CCCOc1cccc(C(C)=O)c1 (configuration not stated) | 17.87%
Cc1ccc(-c2ccc(C(=O)NCC(N)=O)c(F)c2)cc1 | -9.702%
COc1cc(C(=O)NS(=O)(=O)c2cccc(C#N)c2)cc(Cl)c1OC | 0.151%
CC(NC(=O)c1cc2n(n1)CCCN(C(C)C)C2)c1cn2ccsc2n1 (configuration not stated) | 13.56%
CN1CCN(CC2(O)CCN(C(=O)CCc3ccccc3F)C2)CC1 (configuration not stated) | 132.9%
CCN(CC)c1ccc(CNC(=O)c2ccc(=O)[nH]n2)cn1 | -14.62%
N#Cc1cnn(C(=O)CCCOc2ccccc2Cl)c1N | 5.085%
CCN1CCOC(CNCc2cnc(N(CC)CC)s2)C1 (configuration not stated) | 78.01%
CC(=O)Nc1nc(C)c(S(=O)(=O)NCCc2cccnc2)s1 | 82%
Cc1ccc(NC(=O)NCCCc2n[nH]c(N)c2C#N)cc1 | 1.349%
Cc1ccc(CN2CC[C@H]3CO[C@H](CN4CCCC4)[C@H]3C2)o1.O=C(O)C(F)(F)F.O=C(O)C(F)(F)F | -21.11%
CCC(=O)N1CCN(C(=O)NC2CCc3ccccc3C2)CC1 (configuration not stated) | -5.895%
CN1CCN(c2ccc3ccc(C(=O)N4CCCO4)cn23)CC1.O=C(O)C(F)(F)F | 0.4274%

Structure (SMILES) | Percent Effect
Cn1cnc2c1C(C(=O)N1CCCC1)N(S(C)(=O)=O)CC2 (configuration not stated) | 3.413%
C[S+]([O-])c1nncn1CC(=O)c1ccc2c(c1)CCO2 (configuration not stated) | -1.094%
Cc1ccc(CN2CCC3(C2)C(=O)N(CC2CC2)c2ccccc23)s1.O=C(O)C(F)(F)F (configuration not stated) | 106.7%
CNC(=O)CN1C(=O)CCC12CCCN(CCc1ccccc1)C2 (configuration not stated) | -21.16%
CC(=O)c1cc(C(=O)NC2(c3ccc(Br)cc3)CC2)n(C)c1 | -0.634%
COc1c(CNCc2ccc(Cn3ccnc3)cc2)c(C)nn1C | 103%
OCC1COCCN(c2ncccc2C(F)(F)F)C1 (configuration not stated) | 17.46%
O=C1CCC2(CCCN(C(=O)c3cccnc3)CC2)N1 (configuration not stated) | -2.669%
CCc1cc(N2CCC(N[C@@H]3CS(=O)(=O)C[C@H]3O)CC2)nc(N(C)C)n1 | -8.378%
Cc1ccc2c(n1)N(CC1CC1)CCN(Cc1cnn(C)c1)C2 | 122.1%
COCCN(C)C(=O)c1nc2c(s1)CCCN2C(=O)C1CC1 | 11.31%
CCc1ncnc2c1CCN(Cc1cccs1)CC2.O=C(O)C(F)(F)F | -3.657%
CCC(NC(=O)c1nn(C)cc1C(=O)O)c1ccc(C)cc1C (configuration not stated) | 113.8%
CC(C)(C)CN1CC(O)CN(C(=O)c2cccc(C(F)(F)F)c2)CC1=O (configuration not stated) | 85.94%
COCCc1noc(CN(C)C(=O)C2COc3ccccc3C2)n1 (configuration not stated) | -1.856%
CNc1ccc(C)cc1C(=O)N[C@H]1C[C@H]2CN(C)CCN2C1 | 9.233%
Cc1ccc(CN(Cc2nc3c(cnn3C)c(=O)[nH]2)C2CC2)o1 | 96.47%
CCN1CCC(N[C@@H]2CC[C@@H]2NC(=O)Cc2csc(C)n2)CC1 | 2.853%
CN(Cc1nc2ccccc2[nH]1)C(=O)CN(C)c1ccccc1 | -21.88%
